Experimental findings from PubChem BioAssay AID1851 (National Center for Advancing Translational Sciences (NCATS), 2009) are described below.

Screen size: about 16,000 compounds; about 5,800 (36%) were called active. About 23% were inconclusive and are not listed. Some of the results follow. Values without a mark were called inactive. Calls come from the whole dose curve; as a rule, active = well fitted curve in the direction sought with a large enough effect; inconclusive = small, poorly fitted or top-dose-only effect, or effect the other way; inactive = no such curve, though single readings can be large or run the other way.
% is set by controls: 0 for no effect and ±100 for the full control effect.

Cytochrome P450 2C19 (Homo sapiens), sequence (P33261 whole entry, looked up): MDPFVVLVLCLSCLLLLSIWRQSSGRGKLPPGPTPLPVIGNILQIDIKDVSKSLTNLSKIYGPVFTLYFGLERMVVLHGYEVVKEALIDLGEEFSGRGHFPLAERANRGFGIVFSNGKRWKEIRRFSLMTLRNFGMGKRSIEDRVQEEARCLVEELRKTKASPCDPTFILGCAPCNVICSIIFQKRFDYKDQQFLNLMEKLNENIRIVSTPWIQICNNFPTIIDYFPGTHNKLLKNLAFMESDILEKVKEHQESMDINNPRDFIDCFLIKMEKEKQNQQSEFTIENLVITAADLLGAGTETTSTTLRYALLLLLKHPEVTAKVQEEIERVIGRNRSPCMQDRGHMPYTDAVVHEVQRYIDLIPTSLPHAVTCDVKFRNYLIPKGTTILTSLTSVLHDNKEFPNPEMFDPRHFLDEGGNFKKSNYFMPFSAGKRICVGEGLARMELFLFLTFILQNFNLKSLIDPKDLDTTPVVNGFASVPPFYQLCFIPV

This test has as its target Cytochrome P450 2C19 (Homo sapiens) (UniProt P33261). As to the kind of experiment: Cytochrome panel assay with activity outcomes. The conditions noted are these: recombinant CYP, pro-luciferin dealkylation, luminescence, p450-cyp2c19; series mostly up to 57.1 µM; activity, negative = inhibition: at the top concentration.
For `CCN(CC)C[C@@H](O)CN1CCCCc2nc(C)c(C)cc21`, the activity, negative = inhibition is 32.1% [at 11.4 µM].

As for `CC(=O)CCCCn1c(=O)c2c(ncn2C)n(C)c1=O`, the activity, negative = inhibition is -8.94% [at 25.6 µM].

Regarding `O=C(Cn1cccc1C(=O)c1ccccc1)NCc1cccs1`, the AC50 was 2.82 µM (active). `Cc1ccnc(N)c1`: the “activity, negative = inhibition” value is -27.7%.

For the molecule `COCCN1C(=O)C(=O)/C(=C(/O)c2cccc(OC)c2)C1c1ccco1` (configuration not stated), the “activity, negative = inhibition” value was -15.3%.

On to `Cc1cc(C)n2nc(SCN3C(=O)c4ccccc4C3=O)nc2n1`, for which the half-maximal activity concentration (AC50) was 2.51 µM (active).

Take `O=C1CCCN1c1ccc(S(=O)(=O)Oc2cccc(Cl)c2)cc1[N+](=O)[O-]`: the AC50 was 0.501 µM (active).

Turning to `Cc1ccccc1C1C(C#N)=C2N=C(N)c3c(sc4c3CCCCC4)N2C2=C1C(=O)CC(C)(C)C2` (configuration not stated), the AC50 was 6.31 µM (active).

On to `CNc1cc(CS(=O)c2ccccc2)nc(-c2ccccc2)n1` (configuration not stated), for which the AC50 was 1.41 µM (active).

As to `CC1=C(C#N)C(Nc2ccc(Cl)cn2)(C(F)(F)F)C(=O)N1` (configuration not stated), the AC50 is 0.794 µM (active).

`CN(CCO)c1nc(N)c2c(N)nc3c(c2c1C#N)CC(=O)N3C1CCCC1`: the “activity, negative = inhibition” value was -14.8%.

Consider `Cc1cc(C)nc(Nc2ncc(O)n2-c2ccccc2)n1`, for which the “activity, negative = inhibition” value is -17%.

Take `CN1C(=O)/C(=C\c2ccccc2)Sc2ccc(C(=O)N3CCN(c4ccccn4)CC3)cc21`: the AC50 was 3.98 µM (active).

For the molecule `O=C(NC[C@@H](O)CO)c1c(I)c(C(=O)NC[C@@H](O)CO)c(I)c(N(CCO)C(=O)CO)c1I`, the activity, negative = inhibition was 8% [at 25.6 µM].

As for `COCCNC(=O)c1cc2c3ccccc3n(C)c2s1`, the half-maximal activity concentration (AC50) was 11.2 µM (active).

Turning to `CC(C)c1nnc(-c2ccc(Cl)cc2)c(N(C)C)n1`, the AC50 is 2.51 µM (active).

Consider `O=[N+]([O-])c1ccc(N2CCCCC2)c(Cl)c1N1CCCCC1`, for which the AC50 is 1.41 µM (active).

As for `CCOc1ccc(OCc2ccc(C(=O)NCc3cccnc3)o2)cc1`, the concentration at half-maximal activity (AC50) was 22.4 µM (active).

Turning to `COc1ccc(NC(=O)NCc2cccn2C)c(OC)c1`, the AC50 is 6.31 µM (active).

As for `Cc1cc(C2C(C#N)=C(N)Oc3n[nH]c(C)c32)c(C)s1` (configuration not stated), the AC50 is 11.2 µM (active).

`COc1ccc(C(=O)N2CCC3(CC2)CN(C(=O)Nc2cccc(C#N)c2)C3)cc1`: the “activity, negative = inhibition” value is 19.4%.

As to `COc1ccc(C2C(=O)N(CCc3ccccc3)CC(=O)N2C2CCCC2)cc1` (configuration not stated), the AC50 was 11.2 µM (active).

As to `O=C1Nc2ccc(F)cc2C12SCCS2`, the concentration at half-maximal activity (AC50) was 11.2 µM (active).

Consider `CC(=O)N(O)CCCCCNC(=O)CCC(=O)N(O)CCCCCNC(=O)CCC(=O)N(O)CCCCCN`, for which the activity, negative = inhibition was 10.1% [at 25.6 µM].

Take `O=c1[nH]c2ccccc2n1CCCN1CCN(C(c2ccccc2)c2ccccc2)CC1`: the “activity, negative = inhibition” value was -46.5%.

Turning to `COc1ccc(OC)c2[nH]c(=O)c(CCNS(=O)(=O)c3ccc(C)cc3)cc12`, the AC50 is 15.8 µM (active).

Regarding `CCc1nc(SCC(=O)c2ccc(Cl)s2)c2oc3ccccc3c2n1`, the AC50 is 0.562 µM (active).

As to `Cc1ccc(OCC(=O)N2CCN(c3ccc([N+](=O)[O-])c(N4CCOCC4)c3)CC2)cc1`, the AC50 is 14.1 µM (active).

For the molecule `CN1CCC2(CC1)CCN(C(=O)c1cc(C(F)(F)F)cc(C(F)(F)F)c1)CC2`, the “activity, negative = inhibition” value is -21.7%.

`CC(=O)c1ccc(N2CCC(c3cc(-c4ccc(Cl)cc4)n[nH]3)CC2)c([N+](=O)[O-])c1`: the AC50 is 0.501 µM (active).

`CCC(=O)Nc1nnc(C(C)(C)C)s1`: the “activity, negative = inhibition” value is -3.89%.

Take `COc1ccccc1OCCn1cc(C(=O)c2ccco2)c2ccccc21`: the half-maximal activity concentration (AC50) was 1 µM (active).

`O=S(=O)(O)c1ccc2cc(N=Nc3cc(S(=O)(=O)O)c4cccnc4c3O)ccc2c1`: the activity, negative = inhibition was -22.6% [at 11.4 µM].

Regarding `N#CC1(Nc2ccc(-c3ccc(NC4(C#N)CCCC4)cc3)cc2)CCCC1`, the “activity, negative = inhibition” value was 4.93% [at 11.4 µM].

With `Cc1ccc(S(=O)(=O)Nc2nc(C)c(NC(=O)Nc3ccc(Cl)cc3Cl)s2)cc1`, the AC50 was 14.1 µM (active).

For the molecule `Cc1cc(Cl)nc(NC(=O)CSc2ccc(Cl)cc2)n1`, the activity, negative = inhibition is 34.4% [at 11.4 µM].

As to `Cc1ccccc1NC(=O)C(C)c1cccc(C(=O)c2ccccc2)c1` (configuration not stated), the AC50 was 1.26 µM (active).

Consider `c1ccc(CN2CC[C@@H](CNc3ncnc4ccccc34)C2)cc1`, for which the activity, negative = inhibition is -7.26% [at 11.4 µM].

As to `CN(C)c1ccc(N=Cc2nc(-c3ccccc3)oc2O)cc1`, the AC50 was 1.78 µM (active).

Turning to `Fc1ccc2c(c1)C(c1ccncc1)=NNC(c1ccc(Cl)cc1)=N2`, the AC50 was 0.224 µM (active).

On to `Cc1cc(C)c(NC(=O)C(C)Sc2nnc(-c3ccco3)n2-c2ccccc2)c(C)c1` (configuration not stated), for which the half-maximal activity concentration (AC50) was 1.78 µM (active).

`CC(C)C(=O)Cc1ccc2ccccc2n1`: the activity, negative = inhibition is 6.88% [at 11.4 µM].

In general, AC50 refers to the concentration giving half of the maximal activity seen.

As for `Cc1cccc(NC(=S)NNC(=O)c2csc3c2CCCC3)c1`, the concentration at half-maximal activity (AC50) is 10 µM (active).

On to `CCCC(=O)Nc1ccc(C(=O)Nc2cc(C(F)(F)F)ccc2Cl)cc1`, for which the concentration at half-maximal activity (AC50) was 20 µM (active).

With `Cc1ccccc1-c1nc(NC2CCNCC2)c2ccccc2n1`, the “activity, negative = inhibition” value is -11.2%.

Take `O=C(Oc1ccccc1)N1CCC2(CC1)CN(c1ccccn1)C2`: the “activity, negative = inhibition” value was -4.95%.

As to `COc1ccc(C=NC(CO)C(O)c2ccc([N+](=O)[O-])cc2)cc1` (configuration not stated), the “activity, negative = inhibition” value was -6.09%.
